Screening results (PubChem BioAssay)
Compounds with a hit are over-represented: about 3.7% of the library has one in this group of screens.
FH mod – Identification of activators of human fumarate hydratase by quantitative high-throughput screening; Fumarate hydratase, mitochondrial (Homo sapiens), P07954; FH coupled MDH/diaphorase resazurin fluorescence, 15 min; Potency, µM (top dose mostly 79.9 µM), for the others: top-dose activity change, negative = inhibition, usual class: inhibitors; 0.22% of 54,000 active; further: potency means the concentration at half of the fitted maximal effect; on the % scale 0 is the no-effect control and ±100 the full control effect; the screen sought activators but most active calls are inhibition curves; nearly all actives have a fitted effect of over 45% in size
B2AR arrestin ag – beta-arrestin recruitment by human beta2-adrenergic receptor ligands; HTLA Tango cells, beta-arrestin recruitment, luciferase luminescence, 18 h; Potency, µM (highest dose often 46.1 µM), hits mostly activators; 44,000 tested, under 10 active;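 further: potency means the concentration at half of the fitted maximal effect; 0% = DMSO and full agonism = EC100 isoproterenol or metaproterenol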
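Luminescence read-out: arrestin recruitment to recombinant beta2-AR releases tTA, inducing luciferase. Cells exposed 18 hr at 37 degrees C to up to 46 microM compound; %Activity from corrected signal, concentration-response curves classified by r2, magnitude and efficacy.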
HTT promoter inh – inhibitors of huntingtin promoter activity; HEK293 HTT promoter firefly luciferase reporter, 24 h; Potency, µM (doses to about 57.5 µM), inactives show top-dose activity change, negative = inhibition, most hits filed as inhibitors; 0.93% of 48,000 active; further: potency means the concentration at half of the fitted maximal effect; nearly all actives have a fitted effect of over 50% in size
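Luminescence was read after Dual-Glo reagent and a 10 min room-temperature incubation. Values were normalized to vehicle (0% activity) and zero RLU (-100% activity). Reporter HEK293 cells had been exposed to compounds (up to 57.5 uM final) for 24 h.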
GPR32 ag – agonists of human resolvin D1 receptor DRV1 (GPR32) | O75388 | CHO-K1 GPR32 beta-arrestin PathHunter luminescence, 90 min; zero percent set by DMSO-only wells | activation, % at 76.9 µM | 2.5% of 48,000 active;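 active means activation of at least 60% and not above a set upper limit, about 1 call in 100 departs from these limits; inconclusive means activation of 40% to 60%, or above that upper limit; inactive means activation under 40%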; further: 0% is about no effect
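CHO-K1 cells stably expressing ProLink-tagged GPR32 and Enzyme Activator-tagged beta-arrestin were seeded at 2,500 cells/well overnight, exposed to compounds for 90 min at 37 °C, then read by beta-Gal complementation chemiluminescence after 1 h detection reagent.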
HTT-AS promoter – activators of huntingtin-antisense promoter activity; HEK293 HTT-AS promoter firefly luciferase reporter, 24 h; response scale: percent change from vehicle, -100% = no light; 0.24% of 48,000 active; Potency, µM (doses to about 57.5 µM), for inactives: top-dose activity change, positive = activation, usual class: activators; AID 1508624; further: potency means the concentration at half of the fitted maximal effect; nearly all actives have a fitted effect of over 55% in size
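Quantitative HTS used concentration series of up to 57.5 uM final on HEK293 luciferase reporter cells, 24 h at 37 degrees C. Readout was Dual-Glo firefly luminescence.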
GALC G270D up – galactocerebrosidase G270D activity enhancement, cell-based. P54803. 145M-Twi-hGALC-G270D cells (Twitcher mouse brain line with human GALC G270D), HMU-beta-Gal fluorescence, 48 h. Potency, µM (series often up to 57.5 µM), actives largely listed as activators. 0.1% of 45,000 active. AID 1159614; further: potency means the concentration at half of the fitted maximal effect; 0% is about no effect; nearly all actives have a fitted effect of over 65% in size
Target sequence (P54803 whole entry G286D): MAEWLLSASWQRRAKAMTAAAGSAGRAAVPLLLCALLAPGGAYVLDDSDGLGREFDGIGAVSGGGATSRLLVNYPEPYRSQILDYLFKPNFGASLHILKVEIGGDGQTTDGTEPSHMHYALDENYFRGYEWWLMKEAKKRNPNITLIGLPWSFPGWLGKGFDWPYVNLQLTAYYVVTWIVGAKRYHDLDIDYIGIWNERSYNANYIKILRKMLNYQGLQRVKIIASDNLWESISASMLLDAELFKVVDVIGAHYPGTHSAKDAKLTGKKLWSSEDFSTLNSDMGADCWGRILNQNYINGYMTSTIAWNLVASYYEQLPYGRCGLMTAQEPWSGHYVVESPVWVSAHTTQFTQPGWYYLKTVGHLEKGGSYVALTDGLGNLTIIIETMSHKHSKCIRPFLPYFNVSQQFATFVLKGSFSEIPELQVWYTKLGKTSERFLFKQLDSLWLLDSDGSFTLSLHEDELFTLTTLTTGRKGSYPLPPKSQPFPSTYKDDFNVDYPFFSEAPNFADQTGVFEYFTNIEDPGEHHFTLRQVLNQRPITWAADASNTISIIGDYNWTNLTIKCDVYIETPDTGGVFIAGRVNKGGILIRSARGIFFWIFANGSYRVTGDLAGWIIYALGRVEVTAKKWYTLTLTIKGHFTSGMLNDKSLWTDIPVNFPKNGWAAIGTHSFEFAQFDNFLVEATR
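Brain-derived Twitcher mouse 145M-Twi cells stably expressing human GALC-G270D or wild-type GALC, treated live, then residual GALC activity read by fluorescence of HMU-b-Gal substrate (0.1 mM final) in citrate-phosphate buffer pH 5.2 with sodium taurocholate. Signal increase indicates enhancement.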
* hit, by the source's call; i = inactive; ? = inconclusive; nt = not tested or not shown; ! = not confirmed by another sample; [ ] = dose if it differs, or a comment. Unless noted, the call rests on the fitted dose curve; in most records, active means well fitted curve in the direction sought with a large enough effect; inconclusive means small, poorly fitted or top-dose-only effect, or another doubt; inactive means no such curve, though single readings can be large; an effect the other way counts as inactive or inconclusive.

SMILES	FH mod	B2AR arrestin ag	HTT promoter inh	GPR32 ag	HTT-AS promoter	GALC G270D up
COc1ccc(CCNC(=O)CCc2c(C)nc3c4c(C)cc(C)nc4nn3c2C)cc1OC	?	i	20.0%	0.2	-7.1%	i
Cc1ccc(NC(=O)C2CCN(S(=O)(=O)c3cccc4nonc34)CC2)cc1C	-1.1%	i	?	100.9*	-18.0%	i
COc1ccc(NC(=O)c2coc(=O)c3ccccc23)cc1OC	-25.2%	i	50.3%[11.5 µM]	-10.6	?	i
O=C(Nc1cc(Cl)cc(Cl)c1)c1ccc(F)c(S(=O)(=O)NCc2ccccc2Cl)c1	?	i	?	14.0	-31.9%	i
C=CC(=O)Nc1cc(Nc2nccc(-c3cn(C)c4ccccc34)n2)c(OC)cc1N(C)CCN(C)C	-0.1%	nt	nt	nt	nt	nt
COc1ccc(OCCn2c(NC(=O)c3ccc(OC)cc3)nc3ccccc32)cc1	-4.5%	i	-17.3%[11.5 µM]	62.8*	?	i
Cc1c(Cl)cccc1-n1nc(C)c2c(C)cc(=O)n(CC(=O)NCc3ccccc3)c21	-13.9%	i	-14.9%	-7.1	-18.3%	i
Cc1nc(C)c(-c2ccc(SCC(=O)Nc3ccc(Cl)c(Cl)c3)nn2)s1	-6.9%	i	17.8µM*	36.7	-31.8%	i
CSc1ccc(C(=O)N[C@@H]2CCCC[C@@H]2NC(=O)CNC(=O)c2cc(C(F)(F)F)ccc2NC(=O)NC(C)C)cc1	-1.6%	nt	nt	nt	nt	nt
CO[C@@H]1[C@]2(O)C(=O)N3/C=C\C(C)(C)c4[nH]c5ccccc5c4/C=C\3C(=O)N2[C@]23[C@H](CO)C(C)(C)N2c2ccccc2[C@]13O	-1.2%[53.3 µM]	nt	nt	nt	nt	nt
CCc1ccc(NS(=O)(=O)c2ccc3[nH]cc(C(=O)NC4CCCC4)c(=O)c3c2)cc1	?	i	-17.0%	?	-29.0%	i
COc1cccc2cc(-c3nnc(Nc4c(F)cccc4F)s3)c(=O)oc12	4.6%	i	78.9%	5.1	1µM*	i
Cc1ccc(C(=O)NCCc2csc(-c3cccc(F)c3)n2)cc1C	-28.4%	i	-15.6%	60.5*	-9.4%	i
Cc1cc(O)c(C(C)C)cc1Cl	-14.0%[53.3 µM]	nt	11.5%	85.6*	0.0%	i
CCCOC(=O)c1cccc(Nc2nc(CCC)cc(=O)[nH]2)c1	nt	i	nt	86.9*	nt	nt
CCCCN(CC)C(=O)c1cc2c(=O)n3cccc(C)c3nc2n1C	-4.5%	i	-6.2%	-17.7	-7.2%	i
O=C(Nc1cccc(Cl)c1)C1CCCN(c2nn3cc(-c4ccc(F)cc4)nc3s2)C1 (stereo unspecified)	-13.7%	i	3.98µM*	-0.4	-64.0%	i
Cc1oc(-c2ccccc2)nc1CNC(=O)Nc1ccccc1	-32.4%	i	0.0%	?	-20.1%	i
COc1cc(C2CC(=O)c3c([nH]c(C(=O)OC4CCCC4)c3C)C2)cc(OC)c1OC (stereo unspecified)	-28.6%	i	4.47µM*	30.6	-54.0%	i
Cn1c(=O)n(-c2ccc(C(C)(C)C#N)cc2)c2c3cc(C#Cc4cccnc4)ccc3ncc21	5.9%[53.3 µM]	nt	nt	nt	nt	nt
O=C(O)c1ccc(-c2c[nH]c3ncc(-c4ccccc4)cc23)cc1C1CCCC1	31.6µM*!	nt	-18.0%	nt	-11.3%	nt
CCOc1ccc(CCNC(=O)CN2CCN(Cc3ccc(Cl)cc3)C2=O)cc1OCC	-15.6%	i	?	17.5	-27.2%	i
Cc1cc(F)ccc1-c1nc(NCCN=C(N)NC#N)nc2c1ccc(=O)n2-c1c(F)cccc1F	-10.3%	nt	nt	nt	nt	nt
OCCCn1c(-c2ccc(F)cc2)csc1=Nc1ccc(F)cc1	-17.5%	i	?	-7.7	-20.5%	i
O=C(Nc1cccc(C(F)(F)F)c1)Nc1cc(S(=O)(=O)NC2CC2)ccc1-c1ccsc1	19.3µM*!	nt	?	nt	-18.3%	nt
SMILES	FH mod	B2AR arrestin ag	HTT promoter inh	GPR32 ag	HTT-AS promoter	GALC G270D up
Oc1cccc(Nc2ccnc3cc(-c4cccc(CN5CCOCC5)c4)sc23)c1	-23.7%	nt	nt	nt	nt	nt
CCN(CC)CCCNC(=O)c1ccc(-c2nc(CN3CCc4ccccc43)c(C)o2)cc1	-3.4%	i	-26.4%	95.3*	-16.6%	i
COc1ccc(N2CCN(CC(O)COc3ccc(C)cc3C)CC2)cc1 (stereo unspecified)	-22.7%	i	-20.1%	66.6*	2.6%	i
Cc1nc2cc(-c3cccc(F)c3)nn2c(C)c1CCC(=O)NC1CCCCC1	-7.5%	i	1.26µM*	4.5	-68.8%	i
CC(=O)c1ccc(NC(=O)CC2Oc3ccc(C)cc3NC2=O)cc1 (stereo unspecified)	3.5%	i	-15.0%	64.8*	-19.2%	i
CCOc1ccc(CCNC(=O)CN2CCN(Cc3ccc(F)cc3Cl)C2=O)cc1OCC	-6.2%	i	-26.8%	75.4*	-18.4%	i
CCOc1ccc(CCNC(=O)CCc2c(C)nc3c(-c4ccccc4)c(C)nn3c2C)cc1OCC	0.2%	?	-4.6%	-15.5	-0.3%	i
Cc1nc2c(-c3ccc(F)cc3)c(C)nn2c(C)c1CCC(=O)NCc1ccc(Cl)cc1	-1.1%	i	-6.2%	18.0	-6.5%	i
COc1cc2nc(Nc3ccc(C)c(C)c3)nc(N)c2cc1OC	-14.7%	i	-13.8%	82.9*	-17.8%	i
Cc1ccc(NC(=O)CSc2nc3ccc(NC(=O)c4ccco4)cc3s2)cc1	3.2%	i	-22.9%	98.5*	-22.0%	i
CC1(C)CC[C@]2(C(=O)O)CC[C@]3(C)C(=CCC4[C@@]5(C)CC[C@H](O[C@H]6O[C@H](C(=O)O)[C@@H](O)[C@H](O[C@@H]7O[C@H](CO)[C@H](O)[C@H](O)[C@H]7O)[C@H]6O)C(C)(C)C5CC[C@]43C)[C@@H]2C1 (stereo partly specified)	3.7%[20.6 µM]	nt	nt	nt	nt	nt
CC1=CC(=O)CC(C)(CO[C@@H]2O[C@H](CO)[C@@H](O)[C@H](O)[C@H]2O)C1(O)/C=C/C(C)=C/C(=O)O (stereo partly specified)	-1.6%[53.3 µM]	nt	nt	nt	nt	nt
O=C(c1ccc(CSc2nc3ccncc3n2Cc2ccc(F)cc2)cc1)N1CCCCCC1	0.8%	i	?	61.4*	-17.6%	i
N#C/C(=C\c1ccc(-c2ccc(F)cc2F)o1)c1nc2ccccc2[nH]1	-1.4%	i	6.4%	-7.0	-0.1%	i
CN1CCN(CCCN2c3ccccc3Sc3ccc(Cl)cc32)CC1	-20.9%[53.3 µM]	nt	-5.4%	2.5	-17.4%	i
Cc1cc(C)cc(OCC(=O)N2CCC(c3nc4ccccc4s3)CC2)c1	-17.4%	i	-9.5%	25.0	-9.5%[11.5 µM]	i
